Test [1] in a line: qHTS assay to identify small molecule agonists of the vitamin D receptor (VDR) signaling pathway - cell viability counter screen (AID 743224). Note: nearly all actives have a fitted effect of over 50% in size. Note: potency is the fitted concentration of half-maximal effect. Put shortly: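 Counter screen for cytotoxicity: VDR-bla cells at 2,000 cells/well, 16 h compound exposure, then CellTiter-Glo luminescence after the beta-lactamase measurement.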
(qHTS replaces the single test concentration by a dilution series.)

Test [2] in a line: qHTS assay to identify small molecule agonists of the endoplasmic reticulum stress response signaling pathway - cell viability counter screen (AID 1159517; calls by dose curve; note: nearly all actives have a fitted effect of over 50% in size; note: potency is the fitted concentration of half-maximal effect). Put shortly:
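Cytotoxicity of test compounds toward ESRE-bla HeLa cells was assessed after 5 hr exposure. The luminescent CellTiter-Glo signal was measured 30 min after reagent addition.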

Test [3] can be described thus: qHTS assay to identify small molecule antagonists of the retinoid-related orphan receptor gamma (ROR-gamma) signaling pathway - cell viability counter screen (AID 1159520). Note: nearly all actives have a fitted effect of over 50% in size. Note: potency is the fitted concentration of half-maximal effect. Put shortly:
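Tet-on ROR gamma CHO cells (1,000/well) were plated 4 hr, given compounds in DMSO for 2 hr at 37 C, then induced with 1 uM final doxycycline for 16 hr. Viability was read as ATP by CellTiter-Glo luminescence after 30 min.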

In test [4] the target is Nuclear receptor ROR-gamma (Homo sapiens) (UniProt P51449). In words: qHTS assay to identify small molecule antagonists of the retinoid-related orphan receptor gamma (ROR-gamma) signaling pathway (AID 1159521; note: nearly all actives have a fitted effect of over 50% in size; note: potency is the fitted concentration of half-maximal effect). Put shortly:
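Screening format: cell-based luciferase reporter in CHO cells with doxycycline-inducible RORγ. Compound pre-exposure lasts 2 h, doxycycline is 1 uM final, induction runs 16 h at 37 C, and ONE-Glo luminescence is read.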

Test [5] is described as follows: qHTS assay to identify small molecule agonists of the RXR signaling pathway - cell viability counter screen (AID 1159529). Note: nearly all actives have a fitted effect of over 50% in size. Note: potency is the fitted concentration of half-maximal effect. Put shortly: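 Viability read-out for the RXR-alpha agonist qHTS: luminescent CellTiter-Glo signal after 30 min at RT. HEK 293T bla reporter cells, 2% charcoal-stripped FBS, 16 hr compound incubation; tetraoctyl ammonium bromide as cytotoxic control.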

Test [6] is described as follows: qHTS assay to identify small molecule antagonists of the retinoid acid receptor (RAR) signaling pathway - cell viability counter screen (AID 1159551). Note: nearly all actives have a fitted effect of over 35% in size. Note: potency is the fitted concentration of half-maximal effect. Put shortly:
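Measured by luminescent ATP detection, viability reflects C3RL4 cells treated 6 h at 37 C with test chemicals in the presence of 1 uM (final) retinol.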

The nature of test [7]: qHTS assay to identify small molecule antagonists of the retinoic acid receptor (RAR) signaling pathway (AID 1159552; note: nearly all actives have a fitted effect of over 50% in size; note: potency is the fitted concentration of half-maximal effect). Put shortly: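 Using a RARE-driven luciferase construct in C3RL4 cells, retinol at 1 uM final provided the agonist stimulus while compounds were co-applied. After 6 hours at 37 C, luminescence was recorded to flag inhibitors of retinol signaling.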
Test [8] can be described thus: qHTS assay to identify small molecule agonists of the retinoic acid receptor (RAR) signaling pathway (AID 1159553). Note: potency is the fitted concentration of half-maximal effect. Put shortly: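 6 hr compound exposure (DMSO vehicle) of overnight-plated C3RL4 RARE-luc cells at 37 C; luminescence quantified after 30 min RT with luciferase reagent.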
Test [9] is described as follows: qHTS assay to identify small molecule antagonists of the estrogen related receptor (ERR) signaling pathway from Tox21 library - cell viability counter screen (AID 1224834). Note: nearly all actives have a fitted effect of over 30% in size. Note: potency is the fitted concentration of half-maximal effect. Put shortly:
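Seeded ERR cells were rested 6 h at 37 C/5% CO2 before compounds, positive and negative controls or DMSO were added. Incubation continued for 17.5 h, and viability was then quantified by CellTiter-Fluor fluorescence.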

Test [10] can be described thus: qHTS assay to identify small molecule antagonists of the estrogen related receptor (ERR) signaling pathway - cell viability counter screen (AID 1224818). Note: series mostly up to about 46 µM; % is set by controls: 0 for no effect and ±100 for the full control effect. Put shortly: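 Compounds dissolved in DMSO were applied to ERR cells seeded at 2,000 per well 6 h earlier. Cell viability followed 17.5 h later via 30-min CellTiter-Fluor fluorescence.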
Test [11] can be described thus: qHTS assay to identify small molecule antagonists of the estrogen related receptor (ERR) signaling pathway (AID 1224819). Put shortly: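 Compounds dissolved in DMSO were pin-transferred onto ERR cells that had been plated 6 h earlier, and cells were then incubated 18 h at 37 C; signal was luciferase luminescence via One-Glo.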
Test [12] in a line: qHTS assay to identify small molecule agonists of the estrogen related receptor (ERR) signaling pathway (AID 1224820). Note: % is set by controls: 0 for no effect and ±100 for the full control effect. Put shortly:
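Luminescence readout (One-Glo, 30 min RT) from NTP-supplied ERR cell line exposed to compounds for 18 h at 37 C. Cells seeded 2,000 per well and pre-incubated 6 h before pin-tool compound transfer.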

Test [13] can be described thus: qHTS assay to identify small molecule agonists of the estrogen related receptor signaling pathway with the pleiotropic PPARgamma coactivator (PGC) (AID 1224823). Note: % is set by controls: 0 for no effect and ±100 for the full control effect. Put shortly:
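Luminescence readout (One-Glo, 30 min RT) from PGC/ERR cell line treated 18 h at 37 C with pin-tool-delivered DMSO compound solutions; cells plated 6 h before dosing. Quantitative HTS format.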

A short description of test [14]: qHTS assay to identify small molecule agonists of the AP-1 signaling pathway - cell viability counter screen (AID 1159525; calls by dose curve; note: nearly all actives have a fitted effect of over 55% in size; note: potency is the fitted concentration of half-maximal effect). Put shortly:
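Each titration point was normalised to DMSO and tetra n-octyl ammonium bromide controls. The read was Cell Titer Glo luminescence after 30 min at RT, following 5 h compound exposure of ME-180 AP-1-bla cells at 37 °C.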

The test system of test [15] is estrogen-related receptor alpha (ERRalpha) with PGC-1alpha coactivator, human. As to the kind of experiment: qHTS assay to identify small molecule antagonists of the estrogen related receptor signaling pathway with the pleiotropic PPARgamma coactivator (PGC) (AID 1224821; calls by dose curve). Put shortly:
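PGC/ERR reporter cells; 6 h pre-incubation 37 C/5% CO2; pin-tool compound in DMSO, 18 h 37 C; One-Glo added, 30 min RT; luminescence read. qHTS antagonist mode.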

A short description of test [16]: qHTS assay to identify small molecule antagonists of the estrogen related receptor signaling pathway with the pleiotropic PPARgamma coactivator (PGC) cell viability counter screen (AID 1224822; note: potency is the fitted concentration of half-maximal effect). Put shortly:
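Counter screen for cell viability: PGC/ERR cells, 6 h pre-incubation after plating, 17.5 h compound exposure at 37 C, fluorescence from CellTiter-Fluor after 30 min.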

For test [17], the target named is Retinoic acid receptor RXR-alpha (Homo sapiens) (UniProt P19793). As to the kind of experiment: qHTS assay to identify small molecule agonists of the RXR signaling pathway (AID 1159527; calls by dose curve; note: % is set by controls: 0 for no effect and ±100 for the full control effect; nearly all actives have a fitted effect of over 35% in size). Put shortly:
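Fluorescence ratio readout (460 vs 530 nm) from GeneBLAzer RXR-alpha HEK 293T cells after 16 hr compound treatment; cells seeded 5 hr beforehand in low-serum, charcoal-stripped medium.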

Test [18] in a line: qHTS assay to identify small molecule antagonists of the vitamin D receptor (VDR) signaling pathway - cell viability counter screen (AID 743225). Note: nearly all actives have a fitted effect of over 50% in size. Note: potency is the fitted concentration of half-maximal effect. Put shortly: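 In this counter screen, VDR-bla HEK 293T cells receive test compound plus 3 nM final calcitriol for 16 h at 37C. Room-temperature steps of 2 h with the beta-lactamase substrate, then 30 min with CellTiter-Glo, precede the luminescence read.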

Test [19] is described as follows: qHTS assay to identify small molecule agonists of the AP-1 signaling pathway (AID 1159526; calls by dose curve; note: % is set by controls: 0 for no effect and ±100 for the full control effect).

This note sets out measurements from PubChem BioAssay (Tox21).

The structures appear in SMILES notation. Records with an inconclusive call do not appear. Values without a mark were called inactive. Active and inactive are the calls of the source. Unless noted, calls come from the whole dose curve; as a rule, active = well fitted curve in the direction sought with a large enough effect in the repeat runs; inconclusive = weak or mixed curves; inactive = no such curve, though single readings can be large; an effect the other way counts as inactive or inconclusive.

Sequence of Retinoic acid receptor RXR-alpha (Homo sapiens) (P19793 whole entry, looked up): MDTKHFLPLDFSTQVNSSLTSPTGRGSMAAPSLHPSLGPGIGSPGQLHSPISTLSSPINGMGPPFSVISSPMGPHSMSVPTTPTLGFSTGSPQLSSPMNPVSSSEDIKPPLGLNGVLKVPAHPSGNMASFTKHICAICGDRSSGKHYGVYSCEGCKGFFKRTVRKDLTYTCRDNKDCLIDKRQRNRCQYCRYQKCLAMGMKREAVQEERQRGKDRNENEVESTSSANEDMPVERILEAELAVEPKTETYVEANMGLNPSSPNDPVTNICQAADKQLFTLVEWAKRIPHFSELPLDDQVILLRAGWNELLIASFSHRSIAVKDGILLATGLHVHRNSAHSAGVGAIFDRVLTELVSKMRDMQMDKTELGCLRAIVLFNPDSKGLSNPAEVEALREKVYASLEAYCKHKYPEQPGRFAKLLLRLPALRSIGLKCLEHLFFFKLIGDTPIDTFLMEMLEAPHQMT

Turning to `C/C=C/C(=O)Oc1c(CCCCCC(C)C)cc([N+](=O)[O-])cc1[N+](=O)[O-]`, the Potency in test [1] is 13.8 µM (active); in test [2] it was 21.9 µM (active); in [3], 19.3 µM (active); in test [4], 6.11 µM (active); in [5], 24.5 µM (active); in test [7] it was 17.2 µM (active). For the same compound, the Potency in test [9] is 24.3 µM (active). For the same compound, the Potency entry in test [6] and in test [8] was “inactive” each time.
As for `O=C1c2c(O)ccc(O)c2C(=O)c2c(NCCNCCO)ccc(NCCNCCO)c21`, the Potency result in test [2], in test [4] and in test [10] was “inactive” throughout. Besides, the Potency in test [3] is 23.7 µM (active); in test [7], 0.119 µM (active); in test [11], 1.44 µM (active); in [9] it was 3.35 µM (active). Also, the result in test [12] and in [13] was inactive.
As to `O=C1NCN(c2ccccc2)C12CCN(CCCC(c1ccc(F)cc1)c1ccc(F)cc1)CC2`, the Potency in [2] was 23.9 µM (active); in test [3], 33.5 µM (active); in [4], 26.6 µM (active); in test [14], 21.3 µM (active); in test [5] it was 21.3 µM (active); in [7], 29.8 µM (active). The results for the Potency in [11], in test [16] and in [9] were 23.7 µM (active), 22.8 µM (active) and 26.6 µM (active), respectively. The compound was called inactive in test [12], in [15] and in [13].
Regarding `CCC1(c2cnc[nH]2)Cc2ccccc2C1`, the Potency entry in [1], in test [2], in test [3], in [4], in test [14] and in test [17] was “inactive” each time. The Potency result in test [5], in test [6], in test [7], in test [8] and in [9] was “inactive” in each case.
On to `CO[C@H]1C=CO[C@@]2(C)Oc3c(C)c(O)c4c(O)c(cc(O)c4c3C2=O)NC(=O)/C(C)=C\C=C/[C@H](C)[C@H](O)[C@@H](C)[C@@H](O)[C@@H](C)[C@H](OC(C)=O)[C@@H]1C`, for which the Potency result in test [1], in [18], in test [2], in test [3], in [6] and in test [7] was “inactive” in each case. In test [8], the Potency result was “inactive”. Also, the Potency was 43.6 µM (active) in test [4], 49.3 µM (active) in [14] and 61.6 µM (active) in test [9].
With `COc1cc(C(C)C)c2c(c1)S(=O)(=O)N(COc1cc(=O)n3cccc(OCCN4CCCCC4)c3n1)C2=O`, the Potency result in test [1], in test [18], in test [2] and in test [8] was “inactive” each time. In addition, the activity, negative = cytotoxicity in test [3] was -0.0922% [at 19 µM]. Further, the activity change, negative = inhibition in test [4] was -4.73% [at 19 µM]. Further, the viability change, negative = cytotoxic in [14] is -17.4% [at 15.8 µM]. Besides, the activation in test [19] was 7.65% [at 15.8 µM]. In addition, the activity change, negative = cytotoxicity in [5] was -5.15% [at 15.8 µM]; in test [6], 5.72% [at 19 µM]. In addition, in test [7], the activity, negative = inhibition is 1.67% [at 19 µM].
For `CCCOc1sc(C(=O)N2CCC(c3cc(CN)ccc3F)CC2)c(C)c1Br`, the Potency was 35.7 µM (active) in test [1]; 35.7 µM (active) in test [18]; 44.9 µM (active) in test [2]; 28.1 µM (active) in [4]; 17.9 µM (active) in test [5]; 62.8 µM (active) in test [6]. Moreover, the Potency in test [7] is 39.7 µM (active).
For `COc1ccc(-n2nc(CCC(=O)N(C)O)cc2-c2ccc(Cl)cc2)cc1`, the Potency result in [18], in test [2], in test [3], in test [14], in test [6] and in test [7] was “inactive” throughout. Further, the Potency entry in [8] is “inactive”. Moreover, the Potency in test [9] was 26.6 µM (active).
Take `Cc1ccc(-n2[nH]c(C)c(N=Nc3cccc(-c4cccc(C(=O)O)c4)c3O)c2=O)cc1C`: the Potency entry in test [1], in test [18], in test [2], in test [17], in test [6] and in [7] was “inactive” throughout. Also, the Potency was 26.8 µM (active) in [14] and 29.8 µM (active) in [8].
As to `CCCC(CC)CCCCCCCN` (configuration not stated), the Potency result in test [1], in test [14], in [6], in test [7] and in [8] was “inactive” throughout. For the same compound, in test [2], the Potency is 39.9 µM (active).
On to `Clc1ccc(C(Cn2ccnc2)OCc2ccsc2Cl)c(Cl)c1` (configuration not stated), for which the Potency entry in test [1] and in [2] was “inactive” throughout. In addition, the Potency is 23.7 µM (active) in test [4] and 21.1 µM (active) in test [9].
Take `CCOC(=O)[C@@](C)(N)Cc1ccc(O)c(O)c1`: the Potency result in [1], in test [18], in test [2], in [3], in [19] and in test [5] was “inactive” each time. For the same compound, the Potency result in test [6] and in test [9] was “inactive” in each case.
`CCCCCCCCCCCCCOP(=O)(O)O`: the Potency result in test [1], in test [3], in test [14], in test [5], in test [6] and in test [7] was “inactive” in each case. For the same compound, the Potency result in test [8] and in [9] was “inactive” in each case. In addition, the Potency in test [2] is 30.9 µM (active).
Regarding `Cc1cc(Nc2ccc(O)cc2)ccc1N`, the Potency result in test [1], in test [18], in test [2], in test [14], in test [17] and in [7] was “inactive” throughout. Further, the Potency result in test [8] was “inactive”. In addition, in test [9], the Potency was 30.5 µM (active).
With `Oc1ccc(-c2ccccc2)c(Cl)c1`, the Potency result in test [18], in [2], in test [4], in test [17], in [6] and in test [7] was “inactive” each time. For the same compound, the Potency entry in [9] is “inactive”.
Take `Cc1occc1SSc1ccoc1C`: the Potency entry in [18], in [2], in [4], in test [5] and in test [6] was “inactive” throughout.
Consider `Nc1cc(Cl)c([N+](=O)[O-])cc1O`, for which the Potency entry in test [1], in [18], in [2], in test [4], in test [14] and in test [17] was “inactive” throughout. In addition, the Potency entry in test [5], in test [6] and in [8] was “inactive” in each case. Also, the Potency in [9] was 54 µM (active).
